CASP6 VEID inh: human caspase-6 inhibitors, primary screen, biochemical, VEID-R110 fluorescence, single point, set 2; P55212; purified caspase-6, Z-VEID-R110 cleavage fluorescence; inhibition, % at 12.5 µM; 0.53% of 350,000 active; AID 686996, 2013;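 active = mean inhibition across replicates at least about 35%, with every replicate also reaching that limit, limit read from the data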
ARNT TACC3 PPI: disruptors of ARNT/TACC3 protein interaction, primary screen, biochemical, AlphaScreen, single concentration. Transforming acidic coiled-coil-containing protein 3 (Homo sapiens), Q9Y6A5. 0.66% of 390,000 active. AlphaScreen His-ARNT PAS-B/GST-TACC3 binding, luminescence; TACC3 fragment carries E629A point mutation. inhibition, % at 9.99 µM;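 active = mean inhibition of replicates at least 50% and at least half of replicates each reaching 50%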
NSD2 inh: NSD2 histone methyltransferase inhibitors, primary screen, biochemical, AlphaScreen, single concentration, set 2 | NSD2 peptide methylation, 120 min | inhibition, % at 12.5 µM | Histone-lysine N-methyltransferase NSD2 (Homo sapiens), O96028 | 0.54% of 310,000 active; in the data active = inhibition above about 50%
SIRT5 inh: SIRT5 desuccinylase inhibitors, primary screen, biochemical, fluorescence imaging, single point, set 5; NAD-dependent protein deacylase sirtuin-5, mitochondrial (Homo sapiens), Q9NXA8; inhibition, % at 15 µM; AID 652115, 2013; Purified SirT5, succinyl-peptide AMC, trypsin-coupled fluorescence; 1.1% of 330,000 active; in the data active = inhibition above about 15%
PfHsp90 yeast 2: growth inhibition of PfHsp90-expressing yeast, primary screen, antimalarial PfHsp90 inhibitor project, S. cerevisiae, BacTiter-Glo luminescence, single point, set 2; AID 504621, 2011; inhibition, % at 9.4 µM; BacTiter-Glo ATP, 48 h; yeast lacking PDR1 and PDR3 efflux regulators; 0.32% of 310,000 active;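 active = every replicate shows inhibition above about 80%, whatever the replicate mean, limit read from the data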
Numbers stand for hits; - = inactive; ? = inconclusive; . = no result shown; + = active, no number. Rows were chosen to be rich in hits. Some 2.1% of all compounds tested hit in one or more screens of this group.

SMILES	CASP6 VEID inh	ARNT TACC3 PPI	NSD2 inh	SIRT5 inh	PfHsp90 yeast 2
CNC(=O)C[C@@H]1CC[C@@H]2[C@H](COc3ccc(NC(=O)c4cc(F)cc(F)c4)cc3C(=O)N2C)O1	-	-	.	16	.
O=C(CCCn1c(=O)oc2ccccc21)N1CCc2ccccc2C1	.	+	-	.	-
CN=C(Nc1ccc(C(=O)OC)s1)c1ccccc1	-	-	-	32	-
O=C(N[C@H]1C=C[C@H](CC(=O)N2CCc3ccccc3C2)O[C@H]1CO)C1CCOCC1	-	.	.	-	.
COC(=O)c1cc(O)cc(OC)c1Oc1cc(C)cc(O)c1C(=O)O	43	-	.	.	-
CN(C)C(=O)[C@H]1[C@H](CO)[C@H]2Cn3c(ccc(-c4ccccc4)c3=O)[C@@H]1N2CCc1ccccc1	-	-	.	-	.
O=C(Nc1cc(F)ccc1F)N1CC(=O)N2[C@H](C1)[C@H](c1ccc(-c3ccccc3)cc1)[C@@H]2CO	-	.	.	-	.
CCN(CC)C1CC(=O)N(c2ccc(Br)cc2)C1=O (centres undefined)	-	-	.	-	112
CC(=O)N(C1=C(Cl)C(=O)c2ccccc2C1=O)C1CCCCC1	-	-	.	-	109
CCCC1CCC(c2ccc(/C(N)=N/O)cc2)CC1 (centres undefined)	-	-	-	-	91.5
CCCC(=O)Nc1ccc2c(c1)C(=O)N(C)[C@@H]1CC[C@@H](CC(=O)NCC3CC3)O[C@@H]1CO2	-	-	.	-	.
O=C1c2ccc3c4c(ccc(c24)C(=O)N1c1ccc2ccccc2c1)CC3	.	-	-	.	-
O=C(N[C@@H]1CC[C@H](CCNS(=O)(=O)c2ccccc2)O[C@H]1CO)c1cnccn1	-	-	.	27.7	.
O=[N+]([O-])c1cc(-n2cnnn2)ccc1N1CCC(Cc2ccccc2)CC1	.	-	-	.	104
O=C1c2ccccc2NC(c2ccc(-c3ccc(C(F)(F)F)cc3)o2)N1O (centres undefined)	-	-	.	-	101
COc1cc2c(cc1OC)CN(C(=O)[C@@H]1[C@H]3C(=O)O[C@H](c4ccccc4)[C@H](c4ccccc4)N3[C@H](c3ccc(OCCO)cc3)[C@@]13C(=O)Nc1ccc(C#CC4(O)CCCCCC4)cc13)CC2	-	-	.	-	.
CCCC#Cc1ccc([C@H]2[C@H](CO)N3CCCCN(C(=O)NC4CCCC4)C[C@@H]23)cc1	-	-	.	.	.
COc1cc(CNCc2ccccn2)ccc1OCC(=O)NC1CCCCC1	.	47.3	-	.	-
COc1ccc2c3c(n(C)c2c1)[C@H](CO)N(S(C)(=O)=O)CC31CN(C(=O)C2CCC2)C1	-	.	.	-	.
CC(C)(C)c1cc(NCc2ccccn2)n2ncc(-c3ccccc3)c2n1	-	-	-	-	108
COc1ccc(NC(C)=O)cc1NC(=O)CSc1nnc(-c2ccccn2)n1C	.	-	-	.	-
COc1cccc(NC(=O)Cn2c(=O)n(C)c(=O)c3sc4c(c32)COC(C)(C)C4)c1	43.9	-	-	-	-
COc1ccccc1-c1ccc2c(c1)O[C@H](CN(C)Cc1ccc3c(c1)OCO3)[C@H](C)CN([C@@H](C)CO)S2(=O)=O	-	-	.	?	.
CC(C)CC#Cc1ccc2c(c1)O[C@H](CN(C)Cc1ccc3c(c1)OCO3)[C@H](C)CN([C@H](C)CO)S2(=O)=O	-	-	.	14	.
COc1ccccc1C#Cc1ccc([C@H]2[C@@H](C#N)N(C(=O)C3CCCC3)[C@H]2CO)cc1	-	.	.	-	.
SMILES	CASP6 VEID inh	ARNT TACC3 PPI	NSD2 inh	SIRT5 inh	PfHsp90 yeast 2
CC(=O)N(c1ccccc1C)C1CCCC1	-	-	-	-	-
C=CCn1c(-c2ccc(Cl)cc2Cl)csc1=Nc1ccc(NC(C)=O)cc1	.	.	-	.	.
O=C(CN1c2ccccc2Sc2ccccc21)NNC(=S)Nc1ccc(Cl)cc1	-	-	-	-	-
COC(=O)c1[nH]c2ccc(Cl)cc2c1NC(=O)c1ccccc1[N+](=O)[O-]	.	-	-	.	-
C[C@@H]1CCCCO[C@H](CN(C)C(=O)c2ccccc2)[C@H](C)CN([C@@H](C)CO)C(=O)c2cc(NC(=O)Nc3ccc(F)cc3)ccc2O1	-	-	.	-	.
COc1ccccc1-c1ccc2c(c1)O[C@@H](CN(C)Cc1ccc3c(c1)OCO3)[C@@H](C)CN([C@@H](C)CO)S2(=O)=O	-	-	.	21	.
COc1cccc(NC(=O)N2CC(=O)N3[C@H](CO)[C@H](c4ccc(C#CCC5CCCC5)cc4)[C@H]3C2)c1	-	.	.	22	.
O=C(O)C[C@@H]1C=C[C@H](NC(=O)Nc2cc(F)ccc2F)[C@@H](CO)O1	-	-	.	-	.
COCCNC(=O)c1cc2c(c(-c3cccc(-c4cccc(F)c4)c3)n1)[C@H](CCO)N(S(=O)C(C)(C)C)C2 (some centres undefined)	-	-	.	36.2	.
Cc1ccccc1CN1CCN(Cc2ccc3cccc(F)c3n2)CC1CCO (centres undefined)	-	-	-	36	-
COc1cc(N/N=C/c2ccc(N(C)C)cc2)ncn1	-	-	-	-	-
C/C(=C\c1ccccc1)C(=O)N1CCC=CC1=O	-	.	.	-	.
Cn1c(=O)c2cc(NC(=S)NC3CCCCC3)ccc2n1Cc1ccc(F)cc1	-	.	-	-	.
Cc1oc2ccc(OS(C)(=O)=O)cc2c1C(=O)OC(C)C	.	-	-	-	-
O=C(CC1CC1)N1[C@@H](CO)[C@@H]2c3ccccc3N(S(=O)(=O)c3ccc(F)cc3)C[C@@H]21	-	-	.	25.5	.
OC(c1ccc(F)cc1)c1ncc(-c2ccccc2F)[nH]1 (centres undefined)	38.5	.	-	-	.
CC1(C)CC(=O)C2=C(C1)Nc1ccccc1NC2	-	-	-	-	-
C[C@H]1CN([C@@H](C)CO)C(=O)Cc2cc(NC(=O)CCCCCC(=O)Nc3ccccc3N)ccc2O[C@@H]1CN(C)Cc1ccc(Oc2ccccc2)cc1	-	-	.	29	.
O=C(C[C@H]1C[C@@H]2c3cc(NS(=O)(=O)c4ccc(F)cc4)ccc3O[C@@H]2[C@@H](CO)O1)NCc1ccc(-c2ccccc2)cc1	-	-	.	17	.
CN(C)CC#Cc1ccc([C@@H]2[C@@H](CO)N3C(=O)CN(C(=O)c4cccc(F)c4)C[C@@H]23)cc1	-	.	.	22	.
Cc1ccc(CNC(=O)Cc2csc(Nc3nc(=S)[nH]c4ccccc34)n2)cc1	41	.	-	-	.
COc1ccccc1NC(=O)N(C)C[C@@H]1OCc2ccccc2-c2c(n(C)c3ccccc23)C(=O)N([C@@H](C)CO)C[C@H]1C	-	-	.	-	.
C[C@@H]1CCCCO[C@@H](CN(C)S(=O)(=O)c2ccc(Cl)cc2)[C@@H](C)CN([C@H](C)CO)C(=O)c2cc(NS(=O)(=O)c3ccc(F)cc3)ccc2O1	-	-	.	15	.
O[C@H]1C[C@H](c2ccccc2)N(Cc2cccs2)C[C@@H]1n1cc(-c2ccc(F)cc2)nn1	-	.	.	16.3	.
C[C@H]1CN([C@@H](C)CO)S(=O)(=O)c2ccc(-c3cncnc3)cc2O[C@H]1CN(C)Cc1ccc(Oc2ccccc2)cc1	-	-	.	27.0	.
Cc1cc(=O)n(CCCO)c(O)c1C#N	.	-	-	.	-
O=C(O)c1ccccc1NS(=O)(=O)c1cccc2cccnc12	.	-	-	.	-

Screening results (PubChem BioAssay)
